Experimental data reported in PubChem BioAssay AID2315 (National Center for Advancing Translational Sciences (NCATS), 2010).
The campaign covered roughly 290,000 compounds. About 27,000 (9.3%) were called active. Many of the other results were omitted from the sample, so actives are more common in it than they were. Values without a mark were called inactive. Cut-off read from the data, not from the text of the source: active = inhibition mostly above about 28% (no sharp cut-off); inactive = mostly below about 43%.

Test: A qHTS for Small Molecule Inhibitors of Shiga Toxin; note: 0% is about no effect
Details: Vero cells, Shiga toxin protein synthesis inhibition reporter; at 38.7 µM, active compounds read high

For `Cc1ccc(Nc2nc(N)nc(CSc3nnc(C)s3)n2)cc1`, the inhibition was 97.7% (active).
For `COc1ccc(CNC(=O)c2ccc3oc(C(C)C)nc3c2)cc1`, the inhibition was 51.4% (active).
For `COC(=O)c1ccc(CNC(=O)c2ccc3oc(C(C)C)nc3c2)cc1`, the inhibition was 71.8% (active).
For `COc1ccc(/C=N/NC(=O)c2ccccc2)cc1OS(=O)(=O)c1ccccc1`, the inhibition was 59.1% (active).
With `COc1cc(/C=N/NC(=O)c2ccccc2)ccc1OS(=O)(=O)c1ccccc1` the inhibition was 31% (active).
In the case of `COc1cc(CNc2ncn[nH]2)ccc1OCc1ccccc1C`, the inhibition is reported as 67.9% (active).
With `C/C(=N\Nc1nc2ccccc2[nH]1)c1cccs1` the inhibition was 97.5% (active).
For `C/C(=N\Nc1ncc(Cl)cc1Cl)c1ccc(S(=O)(=O)NCc2ccco2)cc1`, the inhibition was 144% (active).
In the case of `COc1cccc(/C(C)=N/Nc2ncc(Cl)cc2Cl)c1`, the inhibition is reported as 38.2% (active).
With `C/C(=N\Nc1ncc(Cl)cc1Cl)c1cccs1` the inhibition was 101% (active).

In order of rising inhibition:
1. c1n[nH]c(NCc2ccc3c(c2)OCO3)n1  -23.7%
2. COc1cc(/C=N/NC(=O)c2cccnc2)ccc1OC(=O)c1cccc(Br)c1  -22.1%
3. COc1ccc(-n2cc(-c3ccccc3)c3c(=S)nc[nH]c32)cc1  -14.3%
4. CCOC(=O)N1CCC(N2Cc3cccc(C(=O)Nc4ccc(S(=O)(=O)N(CC)CC)cc4)c3C2=O)CC1  -14%
5. Cc1c(Cl)cnc(NC(=O)COC(=O)c2ccc(S(=O)(=O)NCc3ccco3)cc2)c1Cl  -13.9%
6. COC(=O)c1ccc(CSc2nc3cc(Cl)ccc3o2)cc1  -12.3%
7. O=S(=O)(NCc1ccco1)c1cnc(Cl)c(Cl)c1  -12.1%
8. CC(Oc1cccc(Cl)c1)C(=O)NC1CC(C)(C)NC(C)(C)C1 (configuration not stated)  -11.3%
9. COc1ccc(CCNC(=O)C(=O)NCc2ccccc2C)cc1OC  -10.9%
10. COc1ccc(/C=N/S(=O)(=O)c2ccccc2)cc1OC  -10.1%
11. CCn1cc(C(=O)NCCC(=O)NCCO)c(=O)c2cc3c(cc21)OCO3  -8.77%
12. O=C(NCCCN1CCCCC1)C1CC(=O)N(CCc2ccccc2)C1 (configuration not stated)  -8.56%
13. COC(=O)c1sccc1N/N=C(\C)c1ccc(F)c(Cl)c1  -5.96%
14. C/C(=N\Nc1nc(Nc2ccccc2)nc(N2CCOCC2)n1)c1cccs1  -5.79%
15. Cc1ccc(N2CCN(c3ccc([N+](=O)[O-])cn3)CC2)c(C)c1  -5.14%
16. O=C(Nc1ccccc1-c1nc2ccccc2[nH]c1=O)c1cccs1  -5.13%
17. C/C(=N\NS(=O)(=O)c1ccc(Br)cc1)c1cccs1  -4.11%
18. COc1ccc(CNC(=O)c2cc(=O)c3c(C)cc(C)cc3o2)cc1  -1.33%
19. O=C(O)C1CCCN1S(=O)(=O)c1ccc(Br)cc1 (configuration not stated)  -1.18%
20. O=C(OCc1ccc([N+](=O)[O-])cc1)C1CC(=O)N(Cc2ccccc2Cl)C1 (configuration not stated)  -0.893%
21. COc1ccc(C(O)(C2CCCCC2)C(CN2CCCC2)c2ccccc2)cc1 (configuration not stated)  0.707%
22. CCC(=O)Nc1nnc(S(=O)(=O)N(CC(C)C)c2ccccc2)s1  1.25%
23. CCc1nnc(NC(=O)CCC(=O)N2CCN(c3cc(C)ccc3C)CC2)s1  2.43%
24. C/C(=N\Nc1ccc(S(N)(=O)=O)cc1[N+](=O)[O-])c1cccs1  2.64%
25. COc1ccc(C)cc1NC(=O)CN(C)S(=O)(=O)c1ccc2c(c1)n(C)c(=O)c(=O)n2C  3.45%
26. N#CCSc1nc(-c2ccccc2)nc2ccc(F)cc12  4.25%
27. Cc1ccc(S(=O)(=O)Oc2ccc(/C=N/NC(=O)c3ccncc3)cc2)cc1  9.5%
28. Cc1ccccc1CCNC(=O)C1CCC(=O)N(Cc2ccc(Cl)cc2)C1 (configuration not stated)  13.3%
29. COc1ccc(/C=N\NC(=O)c2sc(N)nc2C)cc1OC  15.2%
30. Cc1cccn2cc(-c3cccc(S(=O)(=O)N4CCCCC4)c3)nc12  15.3%
31. CC(C)c1nc2cc(C(=O)NC(C)c3cnn(C)c3)ccc2o1 (configuration not stated)  20.7%
32. CCN(CC)c1ccc(C(=O)N/N=C(\C)c2cccc(OC)c2)cc1  22.3%
33. CCOc1c2ccc(C(=O)NCc3ccc(OC(F)(F)F)cc3)cc2nn1C  29%
34. COc1ccc2c(c1OC)C(=O)N(c1ccc(O)cc1)C2  29.7%
35. CC(C)[C@H](NC(=O)N1CCn2c1nc1ccccc12)C(=O)NCCc1ccccc1  31.8%
36. O=C(O)c1c(NC(=O)N2CCCC2)sc2c1CCCC2  36.9%
37. O=C(NCc1cc(F)cc(C(F)(F)F)c1)C1CCC(=O)N(C2CCCC2)C1 (configuration not stated)  40.9%
